The panel holds about 83,000 compounds, 20% with a hit somewhere; the sample as a whole holds those more often.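 In brief: 96-well plates, 48 h treatment, single concentration, percent growth endpoint.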 Unmarked numbers belong to inactive results. Calls of active or inactive are those of the source.
tested on: HCT-15 colon; test: NCI-60 one-dose screen, 48 h (100 = growth as untreated, 0 = no growth, -100 = all killed); details: 10 µM unless noted
Experimental: Growth inhibition of the HCT-15 human tumor cell line is measured as a screen for anti-cancer activity. Cells are grown in 96 well plates and exposed to the test compound for 48 hours. Compounds are tested at a single concentration, which is 10^-5 M for most compounds. The reported endpoint is percent growth (GI% or GIPRCNT), where numbers from 0 - 100% represent growth inhibition, and numbers from -100% - 0 represent cell death. For example, a value of 40 represents 60% growth inhibition. A value of 0 means no net growth occurred over the course of the experiment. A value of -40 indicates 40% of cells at the beginning of the experiment died by the end of the experiment. A value of -100 means all cells are dead at the end of the experiment.
NCI-60 Human Tumor Cell Lines Screen was performed using the standard one-dose NCI protocol, which is described in more detail at https://dtp.cancer.gov/discovery_development/nci-60/default.htm.
Compounds with GIPRCNT values below 10 were considered active. Activity score was based on GIPRCNT using the following formula: […]
Score is 0 for GIPRCNT values of 100 or above, 50 for GIPRCNT values of 0, and 100 for GIPRCNT values of -100.

| Structure (SMILES) | growth |
| --- | --- |
| Cc1nnc(-c2ccc3c(c2)nc(/C=C/c2ccccc2)n3C2CCCCC2)o1 | 49.4% |
| O=C(NCc1cccc(CNC(=O)Nc2nc3ccccc3[nH]2)c1)Nc1nc2ccccc2[nH]1 | 69.5% |
| CN1CCN(Cc2ccc(NC(=O)c3cncc(C#Cc4cnc(N)c5ccc(F)cc45)c3)cc2C(F)(F)F)CC1 | -86.1% (active) |
| Cc1ccc(N2C(=O)CCC2=O)cc1 | 96.3% |
| O=C1c2ccccc2C(=O)C1c1ccc(Br)cc1 | 92.7% |
| C=C(C)[C@@H]1CCC[C@]2(C(=O)N3CCN(C)CC3)CC[C@]3(C)[C@@H](CC[C@@H]4[C@@]5(C)CC/C(=N\NC(=O)c6ccncc6)C(C)(C)[C@@H]5CC[C@]43C)[C@@H]12 | 92.1% |
| O=C(Nc1ccccc1N1CCCC1=O)c1oc2ccc(F)cc2c1-c1cnn(-c2ccccc2)c1 | 44.9% [50 µM] |
| N#CC1CCc2c(c(-c3ccc4nc(N)sc4c3)nc3ccc4[nH]ncc4c23)C1 (stereo not given) | 30% |
| N#CSc1c[nH]c2cccc(/C=C/C(=O)/C=C(O)/C=C/c3cccc4[nH]cc(SC#N)c34)c12 | -79.1% (active) |
| N#Cc1cccc(C2C3=C(COC3=O)N(CCO)c3cc4c(cc32)CCC4)c1 (stereo not given) | 9.99% (active) |
| O=C(C1CCCCC1)[C@@H]1[C@]2(C(=O)NC3CCCCC32)[C@@H]2CCCN2[C@@]12C(=O)NC1CCC(Cl)CC12 (stereo not given in full) | -83.4% [100 µM] (active) |
| N#C/C(=C\c1cn(Cc2ccccc2)c2ccccc12)C(=O)Nc1ncc(Cc2ccccc2Cl)s1 | 35.7% |
| CCn1cc(CNc2ccc(C(=O)Nc3cc4cc(OC)c(OC)cc4c(C)n3)cc2)cn1 | 26.3% |
| C#CCOc1cccc(-c2ncnc3cc(NC(=O)C=C)ccc23)c1 | 24% |
| N#C/C(=C\C=C\c1ccc(-c2cc(Cl)ccc2Cl)o1)c1nc2ccccc2s1 | 102% |
| COc1ccc(C2=CN3CC=CC3CC2=O)cc1 (stereo not given) | 95.2% |
| CC/C=C\CCC/C=C1/C(=O)C=C[C@@H]1C/C=C\CCCC(=O)OC | 4.07% (active) |
| COc1ccc(/C=C2\CN(C(=O)C(Cl)Cl)C/C(=C\c3ccc(OC)cc3)C2=O)cc1 | -14.4% (active) |
| COc1ccc(/C=C/C(c2cc(OC)c(OC)c(OC)c2)n2ccnc2)cc1O (stereo not given) | 24.9% |
| C[C@@H]1O[C@@H](O[C@@H]2C[C@H](c3ccc4c(c3O)C(=O)C3=C(C4=O)[C@@]4(O)C(=O)C[C@](C)(O)C[C@@]4(O)C=C3)O[C@H](C)[C@H]2O)CC[C@@H]1O[C@H]1C[C@@H](O)[C@H](O)[C@@H](C)O1 | 94.8% |

| Structure (SMILES) | growth |
| --- | --- |
| COc1ccc(/C=C/c2c(C(=O)/C=C/c3ccccc3)c(C)nc3ccccc23)cc1 | -26.2% (active) |
| O=S(=O)(NCCNc1nccc(-c2c(-c3ccc(F)c(O)c3)nc3sccn23)n1)c1ccc(F)cc1 | 29.9% |
| CO[C@H]1CC(=O)n2c3ccccc3c3c4c(c5c6ccccc6n1c5c32)C(=O)NC4=O | 62.4% |
| O=C1/C=C/[C@@H](O)[C@@H]2C[C@@H](O)C[C@H]2/C=C/CCC[C@H](CCO)O1 | 10% |
| CCOC(=O)CC1CSC(Nc2ccccc2)=N1 (stereo not given) | 107% |
| COc1ccc(-c2n[nH]c(=O)c3nc(NC(=S)Nc4ccc(Oc5ccccc5)cc4)sc23)cc1 | 103% |
| O=C(N/N=C/c1cc(Cl)ccc1O)c1ccccc1Nc1ccnc(C(F)(F)F)c1 | 30.4% |
| Cc1ccc2c(=O)cc(C(=O)Nc3sc4c(c3C(=O)NCc3cccnc3)CCCC4)oc2c1C | 103% |
| O=c1cc(-c2ccccc2)[nH]c2ncc(-c3ccc(F)cc3)n12 | 37.7% |
| Clc1c(Cl)[n+](Cc2ccc3ccccc3c2)cn1Cc1ccc2ccccc2c1 | 75.1% |
| Cn1c(=O)c2[nH]c(SCC(=O)Nc3ccc(C(=O)/C=C/c4ccccc4Cl)cc3)nc2n(C)c1=O | 92.5% |
| CN1CCN(CCCOc2cccc3nc(Nc4ccc(F)c(F)c4)ccc23)CC1 | -79.9% (active) |
| O=C(CCCCCNC(=O)c1cc(=O)c(O)co1)Nc1ccccc1 | 91.5% |
| CCOC(=O)c1c(C)c2c(n1Cc1ccccc1)CSCC2=O | 11.7% [100 µM] |
| COC(=O)CCC/C=C\C[C@H]1C=CC(=O)/C1=C/C[C@@H](O)C/C=C\CC(F)(F)F | -18.5% (active) |
| O=S(=O)(Nc1cc(Sc2cccc3cccnc23)c(O)c2ccccc12)c1ccccc1 | 12.2% |
| O=c1c2c3c(sc2n2c(-c4cc(-c5ccccc5)no4)nnc2n1Cc1ccccc1)CCCC3 | 96.9% |
| CCc1ccc(CCC(=O)Nc2ncc(Cc3ccccc3)s2)o1 | 20.2% |
| S=c1nc2oc(-c3ccccc3)c(-c3ccccc3)c2c(/N=C\c2ccco2)[nH]1 | 85.6% |
| C/C(=N\O)c1ccc(NC(=O)CSc2nnc(-c3cc(-c4ccc(S(C)(=O)=O)cc4)nc4ccccc34)n2-c2ccccc2)cc1 | 84.7% |

Reference: PubChem BioAssay (NCI)
